Measured values taken from PubChem BioAssay AID1159580 (chemical genetic matrix, 2015).
Several values for one entry are separate records, joined by “and”; a condition that tells them apart may be missing. Identical values can stand only once. About 2,000 (36%) of roughly 5,500 compounds were called active. Another 18% or so got no clear call; they are omitted. Rule as the data show it: active = normalized growth mostly below about 0.91 (no sharp cut-off); inconclusive = no clear call, values can overlap the other calls; inactive = mostly above about 0.92. Some of the results follow.

Experiment: chemical genetic growth profiling, strain panel (AID 1159580);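 also: tested at 20 µM; growth read once vehicle control cultures reached saturation at 30 °C; 1 = growth at the plate median or of vehicle wells; lower values mean less growth of the strain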
Conditions: S. cerevisiae deletion strains, growth OD

Measured: normalized growth

CC(C)(C)NCC(O)c1cc(O)cc(O)c1 (stereo not drawn)
inactive: locus YAL013W, strain DEP1, hits give low values 1 | locus YAL021C, strain ccr4, hits give low values 0.975 | locus YAL026C, strain drs2, hits give low values 0.979 | locus YAL030W, strain snc1, hits give low values 0.98 | locus YAL040C, strain CLN3, hits give low values 0.976 | locus YBL061C, strain skt5, hits give low values 0.963 | locus YBR009C, strain hhf1, hits give low values 1.01 | locus YBR021W, strain FUR4, hits give low values 1 | locus YBR023C, strain chs3, hits give low values 0.972 | locus YBR171W, strain sec66, hits give low values 0.986 | locus YBR229C, strain ROT2, hits give low values 0.996 | locus YBR231C, strain swc5, hits give low values 0.997 | locus YBR279W, strain paf1, hits give low values 0.98 | locus YCL011C, strain gbp2, hits give low values 0.985 | locus YCL016C, strain dcc1, hits give low values 0.967 | locus YCL029C, strain bik1, hits give low values 0.987 | locus YCL061C, strain MRC1 (second series), hits give low values 0.988 | locus YCL069W, strain vba3, hits give low values 0.988 | locus YCR088W, strain abp1, hits give low values 0.984 | locus YDL005C, strain med2, hits give low values 0.959 | locus YDL035C, strain GPR1, hits give low values 0.994 | locus YDL040C, strain nat1, hits give low values 0.973 | locus YDL074C, strain BRE1, hits give low values 1.02 | locus YDL101C, strain DUN1, hits give low values 0.987 | locus YDL134C, strain PPH21, hits give low values 1 | locus YDL192W, strain arf1, hits give low values 0.971 | locus YDR001C, strain nth1, hits give low values 0.982 | locus YDR069C, strain doa4, hits give low values 0.993 | locus YDR101C, strain arx1, hits give low values 0.977 | locus YDR137W, strain rgp1, hits give low values 0.962 | locus YDR159W, strain sac3, hits give low values 0.983 | locus YDR162C, strain NBP2, hits give low values 0.995 | locus YDR195W, strain ref2 0.998 | locus YDR297W, strain sur2, hits give low values 0.99 | locus YDR318W, strain mcm21, hits give low values 0.979 | locus YDR334W, strain swr1, hits give low values 0.964 | locus YDR335W, strain msn5, hits give low values 0.984 | locus YDR363W, strain ESC2, hits give low values 0.957 | locus YDR388W, hits give low values 0.988 | locus YDR392W, strain spt3, hits give low values 0.883 | locus YDR502C, strain sam2, hits give low values 0.978 | locus YEL003W, strain gim4, hits give low values 0.992 | locus YEL037C, strain rad23, hits give low values 0.972 | locus YEL061C, strain CIN8 (second series), hits give low values 0.977 | locus YEL061C, strain CIN8, hits give low values 0.994 | locus YER002W, strain NOP16, hits give low values 1.01 | locus YER015W, strain faa2, hits give low values 0.987 | locus YER016W, strain bim1, hits give low values 0.946 | locus YER110C, hits give low values 0.97 | locus YER111C, strain swi4, hits give low values 0.967 | locus YER155C, strain BEM2 (second series), hits give low values 0.975 | locus YER155C, strain BEM2, hits give low values 0.991 | locus YER167W, strain BCK2, hits give low values 0.993 | locus YFR010W, strain ubp6, hits give low values 0.999 | locus YGL078C, strain dbp3, hits give low values 0.981 | locus YGL086W, strain mad1, hits give low values 0.987 | locus YGL167C, strain pmr1, hits give low values 0.986 | locus YGL173C, strain kem1, hits give low values 0.971 | locus YGL227W, strain vid30, hits give low values 0.98 | locus YGL240W, strain doc1, hits give low values 1.02 | locus YGL248W, strain PDE1, hits give low values 0.999 | locus YGL253W, strain hxk2, hits give low values 0.962 | locus YGR078C, strain PAC10, hits give low values 0.993 | locus YGR135W, strain pre9, hits give low values 0.982 | locus YGR229C, strain SMI1, hits give low values 0.972 | locus YGR252W, strain gcn5, hits give low values 1.15 | locus YHR013C, strain ard1, hits give low values 0.955 | locus YHR027C, strain rpn1, hits give low values 0.993 | locus YHR030C, strain SLT2, hits give low values 0.981 and 0.948 | locus YHR079C, strain IRE1 (second series), hits give low values 0.981 | locus YHR079C, strain IRE1, hits give low values 0.974 | locus YHR094C, strain hxt1, hits give low values 0.975 | locus YHR129C, strain ARP1, hits give low values 1 | locus YHR142W, strain chs7, hits give low values 0.973 | locus YHR200W, strain rpn10, hits give low values 0.987 | locus YIL066C, strain RNR3, hits give low values 0.994 | locus YIL073C, strain SPO22, hits give low values 0.938 | locus YIL125W, strain kgd1, hits give low values 0.958 | locus YIR030C, strain dcg1, hits give low values 0.992 | locus YJL092W, strain hpr5, hits give low values 0.99 | locus YJL095W, strain BCK1 (second series), hits give low values 1 | locus YJL095W, strain BCK1, hits give low values 1.01 and 0.964 | locus YJL115W, strain asf1, hits give low values 1 | locus YJL129C, strain trk1, hits give low values 0.934 | locus YJL134W, strain LCB3, hits give low values 0.987 | locus YJL154C, strain vps35, hits give low values 0.974 | locus YJL164C, strain tpk1, hits give low values 1 | locus YJL166W, strain qcr8, hits give low values 1.02 | locus YJL168C, strain set2, hits give low values 0.984 | locus YJL187C, strain SWE1 (second series), hits give low values 0.976 | locus YJR043C, strain POL32, hits give low values 1 | locus YJR066W, strain TOR1, hits give low values 0.916 | locus YJR075W, strain HOC1, hits give low values 0.98
